We go through 14 molecules from PubChem BioAssay (NCI).

Some test systems named below: SN12C renal; UO-31 renal; TK-10 renal; ACHN renal; CAKI-1 renal; A498 renal; CCRF-CEM leukemia; MOLT-4 leukemia; SR leukemia.
Experiment in all cases: NCI-60 one-dose screen, 48 h (100 = growth as untreated, 0 = no growth, -100 = all killed)
What all share (conditions): 10 µM

This is part of a sample that, as a whole, favours compounds with a hit. Of some 83,000 tested, about 20% had one in any assay.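 Note: values are percent growth. 100 is the growth of untreated cells, values between 100 and 0 indicate rising inhibition; between -100 and 0 indicates cell death.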 Unmarked numbers belong to inactive results. Calls of active or inactive are those of the source. The calls were made as follows: active = growth percent below 10; inactive = the rest.

For `COC(=O)C1=NNC(=S)N(c2cc(C)[nH]n2)C(=O)C1`, the growth was 96.3% in the assay on SN12C renal; 76.5% with UO-31 renal; 114% in the assay with TK-10 renal; 107% in the assay on ACHN renal; 92.5% in the assay with CAKI-1 renal; 81.8% in the assay on A498 renal. The growth in the assay with CCRF-CEM leukemia is 91.8%; in the assay with MOLT-4 leukemia it was 84.1%; with SR leukemia, 86.3%.

In the case of `O=C(Nc1cccc(-n2cc(-c3ccncc3)c(-c3ccc(O)c(Cl)c3)n2)c1)c1ccc(N2CCOCC2)c(C(F)(F)F)c1`, the growth with SN12C renal was 57.5%; with UO-31 renal it was 13.1%; in the assay with TK-10 renal it was 73.4%; in the assay with ACHN renal, 29.3%; with CAKI-1 renal it was 26.5%; with A498 renal, 71.7%. The growth in the assay on CCRF-CEM leukemia is 20.2%; in the assay with MOLT-4 leukemia, 40.2%; in the assay on SR leukemia, 18%.

As to `COc1cc(-c2cc(/C=C3\C(=O)Nc4ccccc43)[nH]n2)cc(OC)c1OC`, the growth in the assay on SN12C renal was 53.7%; in the assay with UO-31 renal it was 37.2%; with TK-10 renal, 68.1%; in the assay on ACHN renal it was 51.1%; in the assay on CAKI-1 renal it was 25.4%; in the assay with A498 renal, 46.5%. The growth with CCRF-CEM leukemia was 22.3%; with MOLT-4 leukemia, 6.03% (active); in the assay with SR leukemia it was 34.1%.

Consider `O=C1/C(=C/c2ccc([N+](=O)[O-])s2)Oc2ccccc21`, for which the growth in the assay on SN12C renal is -23.1% (active); with UO-31 renal it was -78.1% (active); with TK-10 renal, -21.5% (active); in the assay with ACHN renal, -55.3% (active); in the assay with CAKI-1 renal, -26.8% (active); in the assay with A498 renal, 97.9%. In addition, the growth with CCRF-CEM leukemia is -13% (active); with MOLT-4 leukemia it was -6.14% (active); in the assay on SR leukemia, 7.01% (active).

As to `C#Cc1ccc(-n2c(/C=C/c3ccc(C(F)(F)F)cc3)nc3ncccc3c2=O)cc1`, the growth with SN12C renal was 26.6%; in the assay with UO-31 renal, 11.6%; in the assay on TK-10 renal, 11.4%; in the assay on ACHN renal it was 19%; in the assay with CAKI-1 renal, 14.9%; with A498 renal, 43.7%. Moreover, the growth in the assay on CCRF-CEM leukemia was 3.18% (active); in the assay on MOLT-4 leukemia, 10.2%; in the assay on SR leukemia it was 0.507% (active).

Consider `CCN(CC)CCC(=O)Nc1cccc2c1C(=O)c1c(c(O)c3ccccc3c1O)C2=O`, for which the growth in the assay with SN12C renal was 59.5%; in the assay with UO-31 renal, -68% (active); with TK-10 renal, 95.6%; in the assay with ACHN renal, 21.6%; with CAKI-1 renal it was 14%; in the assay on A498 renal, 71.4%. The growth in the assay with CCRF-CEM leukemia is -3.1% (active); in the assay with MOLT-4 leukemia it was 2.61% (active); in the assay with SR leukemia, 6.44% (active).

Take `CCOC(=O)c1ccoc1`: the growth was 103% with SN12C renal; 95.4% with UO-31 renal; 109% in the assay with TK-10 renal; 96.5% in the assay on ACHN renal; 98.1% in the assay on CAKI-1 renal; 73.7% in the assay with A498 renal. In addition, the growth in the assay with CCRF-CEM leukemia is 100%; with MOLT-4 leukemia, 90.1%; with SR leukemia, 86.4%.

Take `O=[N+]([O-])c1ccc(Oc2cc(Cl)c(Cl)cc2Cl)c(C(F)(F)F)c1`: the growth with SN12C renal is 103%; in the assay with UO-31 renal, 80.2%; with TK-10 renal, 115%; in the assay on ACHN renal, 96.8%; with CAKI-1 renal, 92.3%; in the assay with A498 renal, 90.5%. In addition, the values for the growth in the assay with CCRF-CEM leukemia, in the assay on MOLT-4 leukemia and in the assay on SR leukemia were 93.5%, 87.5% and 100%, respectively.

As for `CC/C(=C(/c1ccc(OCCN(C)C)cc1)c1ccc(OC(=O)CCC(=O)c2c(C)[nH]c(/C=C3\N=C(c4ccc[nH]4)C=C3OC)c2C)cc1)c1ccccc1`, the growth in the assay on SN12C renal was 35.9%; with UO-31 renal it was 5.9% (active); in the assay on TK-10 renal, 21.7%; with ACHN renal, 30.4%; in the assay on CAKI-1 renal, 18.8%; with A498 renal it was 50.3%. The growth in the assay with CCRF-CEM leukemia was 6.12% (active); with MOLT-4 leukemia it was 3.77% (active); in the assay on SR leukemia, -21% (active).

In the case of `COc1cc(-c2cc(/C=C/C(=O)c3ccc(N)cc3)[nH]n2)cc(OC)c1OC`, the growth in the assay on SN12C renal was 13.2%; with UO-31 renal, 6% (active); in the assay on TK-10 renal, -2.46% (active); with ACHN renal, -52.8% (active); with CAKI-1 renal, 9.46% (active); with A498 renal, -8.28% (active). Also, the growth was 5.88% (active) with CCRF-CEM leukemia, 3.34% (active) in the assay on MOLT-4 leukemia and 9.82% (active) in the assay with SR leukemia.

On to `N#Cc1ncc(-c2cc(F)c(F)c(F)c2)c(NC2CCCCCC2)n1`, for which the growth in the assay on SN12C renal is 83.6%; in the assay with UO-31 renal, 89.4%; in the assay on TK-10 renal it was 105%; with ACHN renal, 92.6%; with CAKI-1 renal, 92.9%; in the assay with A498 renal it was 52.2%. Also, the figures for the growth in the assay on CCRF-CEM leukemia, with MOLT-4 leukemia and with SR leukemia were 83.9%, 78.1% and 78.8%, respectively.

In the case of `FC(F)(F)c1ccc(-c2cnc(-n3cc(COCCN4CCCCC4)nn3)nc2NC2CCCCCC2)cc1`, the growth in the assay with SN12C renal is 60.4%; in the assay on UO-31 renal, -6.86% (active); in the assay with TK-10 renal it was -14% (active); with ACHN renal, 35.7%; in the assay on CAKI-1 renal, 46.6%; with A498 renal, 66%. The growth with CCRF-CEM leukemia is -5.93% (active); in the assay on MOLT-4 leukemia, -24.1% (active); in the assay on SR leukemia, -37.4% (active).

Turning to `N#CCCN1C/C(=C/c2ccc(Cl)cc2)C(=O)/C(=C/c2ccc(Cl)cc2)C1`, the growth is -74.8% (active) in the assay with SN12C renal; -95.5% (active) in the assay with UO-31 renal; -40.9% (active) in the assay with TK-10 renal; -70.7% (active) with ACHN renal; -9.22% (active) with CAKI-1 renal; -68.4% (active) with A498 renal. The growth was -3.01% (active) in the assay on CCRF-CEM leukemia, -11.7% (active) in the assay with MOLT-4 leukemia and -17.5% (active) in the assay with SR leukemia.

Turning to `C#Cc1ccc(-n2c(/C=C/c3ccc(O)cc3)nc3ncccc3c2=O)cc1`, the growth is 75.9% in the assay on SN12C renal; 34.3% with UO-31 renal; 93.7% with TK-10 renal; 49.8% with ACHN renal; 55.9% with CAKI-1 renal; -1.24% (active) in the assay with A498 renal. Besides, the values for the growth in the assay with CCRF-CEM leukemia, in the assay on MOLT-4 leukemia and in the assay on SR leukemia were 85.7%, 101% and 18.1%, respectively.
